We go through 13 compounds from PubChem BioAssay (NCI).

About 83,000 compounds went through this panel and 20% of them were active in at least one assay; those are over-represented in the sample as a whole.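 Values shown are percent growth following 48 h exposure of cells in 96-well plates to a single concentration of compound; below 10 was considered active.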 Unmarked numbers belong to inactive results. Activity calls are given as the source filed them.

Among the test systems are SK-MEL-2 melanoma; EKVX NSCLC; SN12C renal; UO-31 renal; TK-10 renal; ACHN renal; CAKI-1 renal; A498 renal; CCRF-CEM leukemia; MOLT-4 leukemia.
Holding throughout (assay): NCI-60 one-dose screen, 48 h (100 = growth as untreated, 0 = no growth, -100 = all killed)
Holding throughout (settings): 10 µM unless noted

On to `COc1cc2c3c(cc4c5c(ccc4c3c1OC)OCO5)N(CCN(C)C)C2=O`, for which the growth with SK-MEL-2 melanoma is -44.5% (active); in the assay with EKVX NSCLC, -22% (active); in the assay with SN12C renal, -5.44% (active); in the assay on UO-31 renal, -53.9% (active); in the assay on TK-10 renal, -4.01% (active); with ACHN renal, -51.4% (active). The growth with CAKI-1 renal is -26.6% (active); with A498 renal, -77.6% (active); with CCRF-CEM leukemia, 1.57% (active); in the assay on MOLT-4 leukemia, 3.85% (active).
On to `O=C(CSc1nnc(-c2ccc(Cl)cc2)n1-c1ccccc1)Nc1ccccc1Cl`, for which the growth in the assay on SK-MEL-2 melanoma was 95.5%; with EKVX NSCLC it was 69.7%; in the assay on SN12C renal, 29.4%; with UO-31 renal, 34.2%; in the assay with TK-10 renal it was 85.1%; with ACHN renal, 21.7%. In addition, the growth in the assay on CAKI-1 renal was 74.6%; in the assay on A498 renal, 104%; in the assay on CCRF-CEM leukemia, 76.7%; in the assay on MOLT-4 leukemia, 85.3%.
On to `O=C(CSc1nc2ccccc2c(=O)n1-c1ccccc1)Nc1ccc(S(=O)(=O)Nc2nccs2)cc1`, for which the growth is 89.9% in the assay with SK-MEL-2 melanoma; 91.3% with EKVX NSCLC; 63.8% in the assay on SN12C renal; 97.2% in the assay on UO-31 renal; 112% in the assay on TK-10 renal; 71.9% in the assay with ACHN renal. The growth with CAKI-1 renal is 59.1%; in the assay with A498 renal, 107%; in the assay on CCRF-CEM leukemia it was 34.8%; with MOLT-4 leukemia, 50.2%.
Regarding `COc1ccc(C2CC(c3cccc(OCCCCOc4cccc(C5=NN(C(C)=O)C(c6ccc(OC)cc6)C5)c4)c3)=NN2C(C)=O)cc1` (stereo not given), the growth in the assay on SK-MEL-2 melanoma was 59.7%; in the assay on EKVX NSCLC it was 46.3%; with SN12C renal it was 79.9%; with UO-31 renal, 54.7%; in the assay on TK-10 renal, 78.9%; in the assay with ACHN renal, 67.2%. Besides, the growth with CAKI-1 renal was 54.1%; in the assay on A498 renal, 75.8%; in the assay on CCRF-CEM leukemia it was 63.8%; with MOLT-4 leukemia, 57.4%.
Turning to `NS(=O)(=O)c1ccc(CCn2c(-c3ccc(C(=O)O)cc3)nc(-c3ccccc3)c2-c2ccccc2)cc1`, the growth is 104% in the assay with SK-MEL-2 melanoma; 100% in the assay on EKVX NSCLC; 101% in the assay with SN12C renal; 90.8% in the assay with UO-31 renal; 102% in the assay with TK-10 renal; 103% in the assay on ACHN renal. Besides, the growth with CAKI-1 renal was 88.7%; in the assay on A498 renal, 102%; in the assay with CCRF-CEM leukemia it was 104%; in the assay with MOLT-4 leukemia, 108%.
Consider `O=C(Nc1cc(C(F)(F)F)cc(C(F)(F)F)c1)Nc1ccc2oc(=O)ccc2c1`, for which the growth with SK-MEL-2 melanoma is -18.5% (active); in the assay on EKVX NSCLC, 9.09% (active); with SN12C renal, -7.21% (active); in the assay with UO-31 renal, 1.64% (active); with TK-10 renal it was 16.1%; with ACHN renal, -3.53% (active). Moreover, the growth with CAKI-1 renal was 1.47% (active); with A498 renal, -1.96% (active); in the assay on CCRF-CEM leukemia it was 17.5%; in the assay on MOLT-4 leukemia, 19.7%.
`CC(C)(O)c1cncc(-c2ccc3ncc(C#N)c(N4CCc5cc(F)c(Cl)cc54)c3c2)c1`: the growth with SK-MEL-2 melanoma was -5.06% (active); with EKVX NSCLC, -10.5% (active); in the assay on SN12C renal, 17.1%; with UO-31 renal, -2.66% (active); with TK-10 renal it was 14.3%; in the assay with ACHN renal it was 6.6% (active). The growth with CAKI-1 renal was 0.608% (active); in the assay with A498 renal, -18.3% (active); in the assay on CCRF-CEM leukemia it was 20.5%; in the assay on MOLT-4 leukemia it was 5.17% (active).
Turning to `C#C[C@]1(O)CC[C@H]2[C@@H]3CC=C4c5sc(NCc6ccccc6)nc5CC[C@]4(C)[C@H]3CC[C@@]21C`, the growth is -17.9% (active) in the assay on SK-MEL-2 melanoma; 55.4% in the assay with EKVX NSCLC; 83.6% in the assay with SN12C renal; 13.2% with UO-31 renal; 76.8% in the assay with TK-10 renal; 61.8% with ACHN renal. Besides, the growth is 50.6% in the assay with CAKI-1 renal, 8.6% (active) with A498 renal, 6.53% (active) with CCRF-CEM leukemia and -11.7% (active) in the assay on MOLT-4 leukemia.
As to `O=C1/C(=C/C=C/c2ccco2)SC(=S)N1Cc1ccccc1`, the growth was 102% in the assay with SK-MEL-2 melanoma; 98% in the assay with EKVX NSCLC; 99.2% in the assay with SN12C renal; 83.9% with UO-31 renal; 124% in the assay on TK-10 renal; 104% in the assay on ACHN renal. Further, the growth in the assay with CAKI-1 renal is 81%; with A498 renal, 88.9%; with CCRF-CEM leukemia, 93.5%; in the assay on MOLT-4 leukemia, 96.4%.
Turning to `CN1CCN(c2ccc(Nc3nc(NCCNS(=O)(=O)c4ccc5ccccc5c4)c4sccc4n3)cc2)CC1`, the growth in the assay on SK-MEL-2 melanoma is 103%; in the assay with EKVX NSCLC it was 86.2%; in the assay with SN12C renal, 79.6%; in the assay on UO-31 renal, 68.9%; in the assay with TK-10 renal it was 127%; with ACHN renal it was 86.8%. The growth in the assay on CAKI-1 renal is 69.5%; in the assay on A498 renal, 86.9%; in the assay with CCRF-CEM leukemia, 41.9%; in the assay on MOLT-4 leukemia, 41.6%.
With `COc1ccc(/C=N\NC(=O)c2cnn(CC(O)c3ccccc3)c2N)cc1OCc1ccc(Cl)cc1` (stereo not given), the growth in the assay on SK-MEL-2 melanoma was 92.9%; with EKVX NSCLC, 79.1%; with SN12C renal it was 84.4%; in the assay with UO-31 renal it was 87.4%; with TK-10 renal, 101%; in the assay with ACHN renal, 58.6%. The growth is 71% in the assay on CAKI-1 renal, 48% in the assay with A498 renal, 72.6% in the assay with CCRF-CEM leukemia and 62.4% in the assay with MOLT-4 leukemia.
With `CC(C)=CCC[C@](C)(O)[C@H]1CC[C@]2(C)[C@@H]1CC[C@@H]1[C@@]3(C)CC[C@H](N)C(C)(C)[C@@H]3CC[C@]12C`, the growth in the assay on SK-MEL-2 melanoma is 109%; with EKVX NSCLC, 73.4%; in the assay on SN12C renal, 96.1%; in the assay on UO-31 renal, 77.1%; with TK-10 renal, 127%; with ACHN renal it was 91.7%. The growth in the assay with CAKI-1 renal was 67.8%; in the assay with A498 renal it was 106%; in the assay on CCRF-CEM leukemia, 0.154% (active); in the assay with MOLT-4 leukemia, 4.46% (active).
For `O=C1Nc2cc(Cl)ccc2/C1=C\c1ccc(OCc2ccccc2)cc1`, the growth in the assay on SK-MEL-2 melanoma is 111%; with EKVX NSCLC, 100%; with SN12C renal, 96%; with UO-31 renal it was 76.2%; in the assay on TK-10 renal, 154%; in the assay with ACHN renal it was 94.8%. Moreover, the growth with CAKI-1 renal is 89.3%; with A498 renal, 93%; in the assay with CCRF-CEM leukemia it was 102%; with MOLT-4 leukemia it was 99.1%.
